Screening results: PubChem, National Center for Advancing Translational Sciences (NCATS)
Sampled rows, rich in hits. Any-hit rate of the full collection: about 1.8%.
GLP-1R agonist – GLP-1 receptor (human) agonism. P43220. HEK293 GLP-1R CRE-luciferase, luminescence, 4-6 h; cells express a hypersensitive GLP-1R form. Potency, µM (doses to about 45.6 µM), actives largely listed as activators. hit rate 0.007% among 380,000
HEK293 tox – cytotoxic in the GLP-1 receptor inverse agonist counter-screen; HEK293 cAMP-luciferase reporter cells, luminescence, 24 h; Potency, µM (titrated, usually from 38.3 µM), most hits filed as inhibitors; hit rate 0.13% among 410,000; AID 624418;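 further: loss of luciferase light is scored as toxicity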
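Quantitative HTS format, 1536 wells, 200 cells/uL seeded. Compounds: 23 nL, 24 h, 37 °C. Detection: luciferase reagent, luminescence at 12 min RT; decreased signal taken as cytotoxic.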
GLP-1R inv ag – acts as inverse agonist at human GLP-1 receptor. P43220. Potency, µM (titrated, usually from 38.3 µM), most hits filed as inhibitors. HEK293 GLP-1R CRE-luciferase, luminescence, 24 h; GLP-1R form is constitutively active. hit rate 1.6% among 410,000; further: nearly all actives have a fitted effect of over 55% in size
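Cells are plated, allowed 12 hours at 37 deg C, then treated with compounds for 24 hr before luciferase detection reagent is added and luminescence is read after 12 min at room temperature. The HEK293 line carries constitutively active GLP-1R with a cAMP-responsive reporter.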
GCN5L2 inh – GCN5L2 (KAT2A) acetyltransferase inhibition | Q92830 | GCN5L2 HAT assay, ThioGlo1 CoA-SH fluorescence | Potency, µM (series often up to 58.9 µM), hits mostly inhibitors | hit rate 0.21% among 390,000
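Enzyme at 20nM final was mixed with library compounds for 15 min at room temperature. Peptide H3(1-25) at 75uM, acetyl-CoA at 70uM and ThioGlo1 at 50uM were then added. Plates were read immediately and after 20 min (Ex340nm/Em540nm).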
RGS4 inh – human RGS4 inhibition; hit rate 0.039% among 390,000; Transcreener GDP fluorescence polarization, RGS4-accelerated GTP hydrolysis; Potency, µM (titrated, usually from 114 µM), most hits filed as inhibitors; P49798; further: nearly all actives have a fitted effect of over 75% in size
Target sequence (P49798 whole entry, looked up): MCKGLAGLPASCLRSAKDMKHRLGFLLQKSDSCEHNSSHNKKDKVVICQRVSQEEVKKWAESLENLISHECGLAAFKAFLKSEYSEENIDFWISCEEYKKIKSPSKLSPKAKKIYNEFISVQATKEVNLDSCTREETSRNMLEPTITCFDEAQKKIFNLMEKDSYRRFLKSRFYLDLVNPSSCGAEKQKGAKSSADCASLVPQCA
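MLSMR compounds (23 nl, pin-transferred) preincubated 10 min at room temperature with a 500nM (2x) first reagent, then RGS4 at 900nM (2x) plus Transcreener GDP mix added; fluorescence polarization (620/688 nm) read before and after 90 min at 30 °C.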
PTHR1 agonist – agonists of human PTHR1 parathyroid hormone receptor | hit rate 0.075% among 410,000 | Q03431 | Potency, µM (series often up to 115 µM), usual class: activators | HEK293 GP2 PTHR1 cells, GloSensor cAMP luminescence, 1 h; further: nearly all actives have a fitted effect of over 55% in size
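HEK-293-derived GP2 cells expressing PTHR1 and a GloSensor cAMP reporter, 3,000/well, plated overnight, given luciferin plus IBMX (each 0.5 mM as added) for 1 h at 37 °C, then compound for 1 h at 37 °C. Luminescence was read after 15 min at room temperature.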
Numbers stand for hits. The call rests on the fitted dose curve; in most records, active means well fitted curve in the direction sought with a large enough effect; inconclusive means small, poorly fitted or top-dose-only effect, or another doubt; inactive means no such curve, though single readings can be large; an effect the other way counts as inactive or inconclusive.

`CC(=O)c1ccc(C(=O)N(CCCN(C)C)c2nc3c(C)c(C)ccc3s2)cc1` gave GLP-1R agonist inactive, HEK293 tox inactive, GLP-1R inv ag inconclusive, GCN5L2 inh inactive, RGS4 inh inactive and PTHR1 agonist inactive.
`COc1ccc(Cl)cc1-c1cc(C(=O)NCc2cccc(Cl)c2)[nH]n1` gave GLP-1R agonist inactive, HEK293 tox inactive, GLP-1R inv ag 3.2µM and PTHR1 agonist inactive.
O=C(c1ccc2nc(-c3ccccc3)c(-c3ccccc3)nc2c1)N1CCCCC1 was read as GLP-1R agonist inactive, HEK293 tox inactive, GLP-1R inv ag 2.5µM, GCN5L2 inh inactive, RGS4 inh inactive and PTHR1 agonist inactive.
CC(=O)c1ccc(OCCCC(=O)Nc2ccc(C)c(S(=O)(=O)N3CCCCC3)c2)cc1 was read as GLP-1R agonist inactive, HEK293 tox inactive, GLP-1R inv ag 11µM, GCN5L2 inh inactive, RGS4 inh inactive and PTHR1 agonist inactive.
For Cc1cccc(C)c1N(CCCc1cccnc1)C(=O)[C@@H](C)N the results were GLP-1R agonist inactive.
`CCN(CC)S(=O)(=O)c1ccc(N2CCN(CCOc3ccc(OC)cc3)CC2)nc1` gave GLP-1R agonist inactive, HEK293 tox inactive, GLP-1R inv ag inconclusive, GCN5L2 inh inactive, RGS4 inh inactive and PTHR1 agonist inactive.
Screening COc1ccc(CN2CCN(C(c3ccc(F)cc3)c3ccc(F)cc3)CC2)c(OC)c1OC returned GLP-1R agonist inactive, HEK293 tox inconclusive, GLP-1R inv ag 10µM, GCN5L2 inh inactive, RGS4 inh inactive and PTHR1 agonist inactive.
Screening O=C(c1cnn(C(=O)CN2CCCC2=O)c1)c1ccccc1O returned GLP-1R agonist inactive, HEK293 tox inactive, GLP-1R inv ag inactive, GCN5L2 inh inactive, RGS4 inh inactive and PTHR1 agonist inactive.
For CCCCNC(=O)N1c2ccccc2CC1C (stereo not given) the results were GLP-1R agonist inactive, HEK293 tox inactive, GLP-1R inv ag inactive, GCN5L2 inh inactive, RGS4 inh inactive and PTHR1 agonist inactive.
For Cc1cc2c(cc1S(=O)(=O)Nc1cccc(Cl)c1C)OCCN2C the results were HEK293 tox inactive, GLP-1R inv ag 10µM, GCN5L2 inh inactive, RGS4 inh inactive and PTHR1 agonist inactive.
Screening CCOC(=O)C1=C(NC(=S)NC(=O)c2ccccc2)c2ccccc2CC1(C)CC (stereo not given) returned GLP-1R agonist inactive, HEK293 tox 11.2µM, GLP-1R inv ag 5.01µM, GCN5L2 inh inactive, RGS4 inh inactive and PTHR1 agonist inactive.
For CC(=O)Nc1ccc(S(=O)(=O)Nc2ccc(-n3cnnn3)cc2)cc1 the results were GLP-1R agonist inactive, HEK293 tox inactive, GLP-1R inv ag inactive, GCN5L2 inh inactive, RGS4 inh inactive and PTHR1 agonist inactive.
Screening CC(=O)NNC(=O)CSc1nnc(-c2ccccc2)c(-c2ccccc2)n1 returned GLP-1R agonist inactive, HEK293 tox inactive, GLP-1R inv ag inactive, GCN5L2 inh inconclusive, RGS4 inh inactive and PTHR1 agonist inactive.
`COc1cccc(Nc2ncnc3ccc(Br)cc23)c1` gave GLP-1R agonist inactive, HEK293 tox inactive, GLP-1R inv ag inconclusive and PTHR1 agonist inactive.
NC(c1ccncc1)c1ccc(Cl)cc1 (stereo not given) was read as GLP-1R agonist inactive, HEK293 tox inactive, GLP-1R inv ag inactive and PTHR1 agonist inactive.
Screening CN1CCC(N(C)C(=O)c2ccc(Cl)c(S(=O)(=O)N(C)c3ccc(Cl)cc3)c2)CC1 returned GLP-1R agonist inactive, HEK293 tox inactive, GLP-1R inv ag 11µM, GCN5L2 inh inactive, RGS4 inh inactive and PTHR1 agonist inactive.
COc1ccc(CCC(=O)NCC23CC4CC(CC(C4)C2)C3)cc1 was read as GLP-1R agonist inactive, HEK293 tox inactive, GLP-1R inv ag 6.31µM, GCN5L2 inh inactive, RGS4 inh inactive and PTHR1 agonist inactive.
`COC(=O)C1(C(=O)OC)C[C@H](/C=C/c2ccccc2)N(Cc2ccccc2OC)[C@@H]1c1ccc(F)cc1` gave HEK293 tox inactive, GLP-1R inv ag inactive and PTHR1 agonist inactive.
Screening Cc1ccc(C)c(CN2C(=O)c3ccccc3S(=O)(=O)c3ccc(C(=O)N4CCN(c5ccccn5)CC4)cc32)c1 returned HEK293 tox inactive, GLP-1R inv ag inactive, GCN5L2 inh inactive, RGS4 inh inactive and PTHR1 agonist inactive.
